Laboratory results reported in the supplement of paper PMC6555819.

Tests used:
Experiment in all cases: PBM binding z-score (relative to random genomic background probes); higher = stronger binding; sequences stand for … in GC…GCGATTGACAGCGTAGAATGAAGG
[1] = test system: FXR:RXRa (NR concentration 270 nM, RXRa partner concentration 90 nM)
Outline: (§1)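 Scanned fluorescence from custom Agilent 4×180K protein-binding microarrays was regression-normalized. Binding z-scores use random background probes as reference. Ligand-free nuclear receptor dimers were incubated on the arrays for 1 h and detected with antibodies against each partner (one per run).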

[2] = test system: LXRa:RXRa (NR concentration 270 nM, RXRa partner concentration 90 nM)
Outline: as §1

[3] = test system: LXRa homodimer (NR concentration 270 nM)
Outline: as §1

[4] = test system: LXRb:RXRa (NR concentration 270 nM, RXRa partner concentration 90 nM)
Outline: as §1

[5] = test system: LXRb homodimer (NR concentration 270 nM)
Outline: as §1

[6] = test system: PPARa:RXRa (NR concentration 270 nM, RXRa partner concentration 90 nM)
Outline: as §1

[7] = test system: PPARg:RXRa (NR concentration 180 nM, RXRa partner concentration 90 nM)
Outline: as §1

[8] = test system: PPARg:RXRa 270nM:90nM, anti-RXR (NR concentration 270 nM, RXRa partner concentration 90 nM)
Outline: as §1

[9] = test system: PPARg:RXRa 30nM:10nM, anti-RXR (NR concentration 30 nM, RXRa partner concentration 10 nM)
Outline: as §1

[10] = test system: PPARg:RXRa 90nM:30nM, anti-RXR (NR concentration 90 nM, RXRa partner concentration 30 nM)
Outline: as §1

[11] = test system: PPARg:RXRa DBDmut IVT, anti-RXR (DBD mutation: RXRa K156A/R161A, NR concentration 270 nM, RXRa partner concentration 90 nM)
Outline: as §1

[12] = test system: PPARg:RXRa IVT, anti-PPARg (NR concentration 270 nM, RXRa partner concentration 90 nM)
Outline: as §1

[13] = test system: PPARg DBDmut:RXRa IVT, anti-PPARg (DBD mutation: PPARg1 K132A/R137A, NR concentration 270 nM, RXRa partner concentration 90 nM)
Outline: as §1

[14] = test system: PPARg DBDmut IVT, anti-PPARg (DBD mutation: PPARg1 K132A/R137A, NR concentration 270 nM)
Outline: as §1

[15] = test system: PPARg homodimer (NR concentration 180 nM)
Outline: as §1

[16] = test system: PXR:RXRa (NR concentration 270 nM, RXRa partner concentration 90 nM)
Outline: as §1

[17] = test system: PXR homodimer (NR concentration 270 nM)
Outline: as §1

[18] = test system: RARa:RXR (NR concentration 270 nM, RXRa partner concentration 90 nM)
Outline: as §1

[19] = test system: RARa homodimer (NR concentration 270 nM)
Outline: as §1

[20] = test system: RARb:RXRa (NR concentration 270 nM, RXRa partner concentration 90 nM)
Outline: as §1

Sequence | PBM binding z-score [1] | PBM binding z-score [2] | PBM binding z-score [3] | PBM binding z-score [4] | PBM binding z-score [5] | PBM binding z-score [6] | PBM binding z-score [7] | PBM binding z-score [8] | PBM binding z-score [9] | PBM binding z-score [10] | PBM binding z-score [11] | PBM binding z-score [12] | PBM binding z-score [13] | PBM binding z-score [14] | PBM binding z-score [15] | PBM binding z-score [16] | PBM binding z-score [17] | PBM binding z-score [18] | PBM binding z-score [19] | PBM binding z-score [20]
CTAGCAAGGTGAACAAGGTCGTTGATTACTATTC | 1.2 | 1.17 | -0.0996 | 1.45 | -1.03 | 2.39 | 0.843 | 1.3 | 0.0127 | 0.796 | 2.52 | 2.56 | 0.0933 | -0.41 | 0.474 | 2.46 | 1.4 | 1.95 | -0.493 | 2.15
TCTTGTAGATCAAGCAGGTAAAGAAAGCCTGAGT | 0.242 | 0.228 | -0.344 | 0.219 | -0.624 | 0.499 | -0.39 | 0.967 | 2.41 | 1.62 | 1.45 | 0.35 | 0.0649 | 0.0829 | 0.161 | 0.0667 | 0.176 | 0.203 | -0.0123 | -0.301
CAGCCTAGGTCAGGGCCAGTTTAGGAGGAACGTT | 2.04 | 1.26 | -0.426 | 0.837 | -1.02 | 2.13 | 0.55 | 0.962 | -0.489 | 0.124 | 1.5 | 1.79 | -1.02 | -1.5 | 0.437 | 1.03 | -0.16 | 1.32 | -0.133 | 3.41
CAAACTAGGTGAAGAGGTCAAAGTCCGCTTCCCG | 4.89 | 4.87 | 4.29 | 4.34 | 0.798 | 5.95 | 8.28 | 7.03 | 5.27 | 7.36 | 7.18 | 7.52 | 2.35 | 2.46 | 2.49 | 5.31 | 1.58 | 5.42 | 0.811 | 4.19
TCACGGAGGACACGAAGGTCAGAGCTTTCCAGAG | 1.21 | 1.07 | 0.259 | 0.963 | -1.12 | 1.99 | 0.712 | 1.52 | 2.16 | 1.87 | 1.52 | 0.826 | -1.19 | -0.604 | 1.45 | 1.98 | 1.22 | 2.3 | 0.266 | 3.44
ATCGAAAGGTCGAGGAGAGTATAGAGAAAGGGAA | 4.17 | 3.26 | 0.202 | 2.47 | 0.669 | 4.24 | 2.57 | 2.92 | 1.38 | 2.09 | 0.194 | 1.22 | 1.53 | 0.209 | 1.53 | 2.33 | 0.36 | 2.76 | 0.436 | 3.9
CCTACTGGGCCATCAGGCCATTGATATCAACGTT | 0.133 | -0.192 | -0.106 | -0.246 | -0.678 | 0.569 | 1.16 | 1.79 | 0.105 | 0.915 | 3.85 | 3.8 | -0.657 | -0.731 | 0.142 | -0.281 | -0.336 | -0.428 | -0.00311 | 0.28
ATCGAAAGGTCGACGAGGTGCGTATACACCGTTT | 4.16 | 2.96 | -0.0247 | 2.54 | 0.0651 | 4.07 | 2.24 | 2.73 | 0.695 | 1.53 | 0.356 | 1.41 | 0.639 | -0.109 | 1.06 | 3.37 | -0.325 | 2.45 | -0.212 | 3.79
GCTAGTTGGCCAGTAAAAGGTCACACACCGGTCG | 2.93 | 4.16 | 3.87 | 4.02 | 0.221 | 4.29 | 1.91 | 3.48 | 1.25 | 2.46 | 0.354 | 1.78 | -0.104 | -0.574 | 3.08 | 4.62 | 0.59 | 5.25 | 0.379 | 4.07
CCTACTGGGCCAAAGGGCATTGATTCCAATGCTC | 0.0219 | 0.199 | -0.482 | 0.36 | -1.02 | 4.61 | 10.3 | 9.18 | 8.24 | 9.29 | 4.36 | 5.09 | 0.51 | -0.625 | 1.09 | 0.249 | -0.593 | 0.757 | -0.681 | 1.59
TCAGACAGGTGAAGGTAACTCTGGTACGCAGTCG | 0.419 | 2.39 | -0.038 | 1.46 | -0.229 | 1.23 | 0.517 | 2.02 | 3.66 | 2.66 | 2.58 | 0.996 | 0.246 | -0.784 | 0.246 | 0.678 | 0.0805 | 0.872 | 0.122 | 1.07
AGAACGAGGGCACGCTGAGTCGATAGCAGAGTAG | 0.534 | 0.569 | -0.415 | -0.0914 | -1.26 | 1.98 | 2.05 | 1.66 | 0.0721 | 0.871 | 4.27 | 3.81 | 0.34 | 0.0245 | -0.314 | 0.266 | -0.486 | 0.489 | -0.608 | 2.42
ACAGACAGGTGATGAAGGTAGCTCAGGCTATCAT | -0.0912 | -0.299 | -0.372 | -0.485 | -0.548 | -0.377 | 0.539 | -0.247 | -0.307 | 0.0803 | 0.00476 | -0.161 | -0.42 | -0.376 | -1.11 | -0.38 | 0.0281 | -0.246 | 0.11 | 0.0595
CCTAGCAGGCTAGGGTCACTCAAGCATTTCGCTT | 2.86 | 2.4 | -0.638 | 2.55 | -0.881 | 3.67 | 0.643 | 1.87 | -0.254 | 0.841 | 0.26 | 0.393 | -1.9 | -1.59 | 1.58 | 3.3 | -0.41 | 4.27 | -0.0687 | 2.89
